Among the test systems are NCI-H23 lung; NCI-H226 lung; NCI-H322M lung; HOP-62 NSCLC; NCI-H460 lung; HOP-92 NSCLC; NCI-H522 lung; A549/ATCC NSCLC; 786-0 renal; COLO 205 colon; DU-145 prostate; K-562 leukemia; MALME-3M melanoma; MDA-MB-231 breast; RXF 393 renal; SF-268 CNS; SF-295 CNS; SF-539 CNS; UACC-257 melanoma; M14 melanoma.
Experiment in all cases: NCI-60 one-dose screen, 48 h (100 = growth as untreated, 0 = no growth, -100 = all killed)
Conditions in all cases: 10 µM unless noted

The panel holds about 83,000 compounds, 20% with a hit somewhere; the sample as a whole holds those more often.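 Each cell line was grown in a 96-well plate and treated with one concentration of compound for 48 hours. Values below 10 were considered active.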 Values without a mark were called inactive. Activity calls are given as the source filed them.

With `Cn1ncc2ncc(-c3ccc4ncc(C#N)c(N5CCc6cc(F)c(Cl)cc65)c4c3)cc21`, the growth in the assay with NCI-H23 lung was 46.8%; with NCI-H226 lung, 24.7%; with NCI-H322M lung it was 38.9%; in the assay on HOP-62 NSCLC, 22.3%; in the assay with NCI-H460 lung, 38.5%; with HOP-92 NSCLC it was 7.43% (active). Besides, the growth in the assay with NCI-H522 lung is 20.3%; in the assay with A549/ATCC NSCLC, 27.8%; in the assay on 786-0 renal, 21.8%; with COLO 205 colon, 51.4%; in the assay on DU-145 prostate, 30%; with K-562 leukemia, 39.7%. Moreover, the growth with MALME-3M melanoma was 39.5%; with MDA-MB-231 breast, 26.7%; with RXF 393 renal, -17.4% (active); in the assay on SF-268 CNS, 49.7%; in the assay on SF-295 CNS, 22.9%; with SF-539 CNS, 27.1%. Moreover, the growth in the assay with UACC-257 melanoma is 54.9%; in the assay with M14 melanoma, 44.9%.

Turning to `CC(O)c1cccc(/C(N)=N/C(N)=N/c2nc3ccccc3s2)c1` (configuration not stated), the growth in the assay with NCI-H23 lung is 91.6%; in the assay with NCI-H226 lung, 85.9%; with NCI-H322M lung it was 97.4%; with NCI-H460 lung, 85.4%; in the assay on HOP-92 NSCLC, 97.6%; with NCI-H522 lung, 96.9%. The growth is 82% in the assay on A549/ATCC NSCLC; 101% with 786-0 renal; 109% with COLO 205 colon; 96.8% in the assay with DU-145 prostate; 72% with K-562 leukemia; 97% in the assay on MALME-3M melanoma. Moreover, the growth was 94.9% in the assay with MDA-MB-231 breast; 104% in the assay with RXF 393 renal; 94.3% with SF-268 CNS; 86.7% in the assay with SF-295 CNS; 96.8% in the assay with SF-539 CNS; 103% in the assay on UACC-257 melanoma. The growth in the assay with M14 melanoma was 94.4%.

Turning to `COC(=O)[C@@H](Cc1c[nH]c2ccccc12)NC(=O)CCCCOc1cc(O)c2c(=O)cc(-c3ccccc3)oc2c1`, the growth in the assay on NCI-H23 lung was 35.2%; with NCI-H226 lung it was 88.8%; in the assay on NCI-H322M lung, 95.8%; with HOP-62 NSCLC, 96.2%; with NCI-H460 lung, 94.4%; in the assay on HOP-92 NSCLC, 60.6%. Further, the growth is 86.7% in the assay on NCI-H522 lung; 97% with 786-0 renal; 93.3% with DU-145 prostate; 83.6% in the assay with K-562 leukemia; 94.3% with MALME-3M melanoma; 81.7% in the assay on MDA-MB-231 breast. The growth was 76.8% in the assay with RXF 393 renal; 84.2% in the assay on SF-268 CNS; 91.2% in the assay on SF-295 CNS; 90.3% with SF-539 CNS; 97.1% in the assay on UACC-257 melanoma; 97.2% in the assay with M14 melanoma.

In the case of `COc1cc(OC)cc(-c2cc(-c3c[nH]c4ccccc34)nc(-c3c[nH]c4ccccc34)c2C#N)c1`, the growth in the assay with NCI-H23 lung was 104%; in the assay with NCI-H226 lung it was 87.3%; in the assay with NCI-H322M lung it was 105%; with HOP-62 NSCLC it was 96.3%; in the assay with NCI-H460 lung it was 103%; in the assay with HOP-92 NSCLC, 95%. The growth was 92.1% with NCI-H522 lung; 105% with 786-0 renal; 110% with COLO 205 colon; 101% in the assay with DU-145 prostate; 93.2% in the assay with K-562 leukemia; 108% with MALME-3M melanoma. Besides, the growth is 101% with MDA-MB-231 breast; 108% in the assay with RXF 393 renal; 100% with SF-268 CNS; 101% in the assay on SF-295 CNS; 94.2% in the assay with SF-539 CNS; 112% in the assay on UACC-257 melanoma. Moreover, the growth in the assay on M14 melanoma is 95%.

Turning to `CN1CCN(Cc2ccc(NC(=O)c3cncc(C#Cc4cnc5ccc(N)nn45)c3)cc2C(F)(F)F)CC1`, the growth with NCI-H23 lung is 4.35% (active); in the assay with NCI-H226 lung, 17.2%; in the assay on NCI-H322M lung it was 12.4%; in the assay on NCI-H460 lung, 14.9%; with HOP-92 NSCLC it was -22.7% (active); in the assay with NCI-H522 lung, 12.5%. In addition, the growth is 38.2% in the assay with A549/ATCC NSCLC; 50.1% with 786-0 renal; -41.8% (active) with COLO 205 colon; 17.7% in the assay with DU-145 prostate; 6.78% (active) in the assay on K-562 leukemia; -36.6% (active) in the assay on MALME-3M melanoma. For the same compound, the growth with MDA-MB-231 breast was 2.36% (active); with RXF 393 renal, -9.41% (active); with SF-268 CNS, 6.31% (active); with SF-295 CNS it was 53.8%; with SF-539 CNS it was 3.36% (active); in the assay on UACC-257 melanoma, 55.3%. For the same compound, the growth in the assay with M14 melanoma was -1.8% (active).

`CN1CCN(CC#CCn2c3c(c4ccccc42)C[C@]2(C)[C@H]4CC=C5[C@@H]6CC(C)(C)CC[C@]6(C(=O)N6CCOCC6)CC[C@@]5(C)[C@]4(C)CC[C@H]2C3(C)C)CC1`: the growth with NCI-H23 lung was 74%; in the assay on NCI-H226 lung, 85.7%; in the assay with NCI-H322M lung, 94.9%; with NCI-H460 lung, 17.6%; with HOP-92 NSCLC, 22.5%; with NCI-H522 lung, 97%. Moreover, the growth in the assay with A549/ATCC NSCLC is 41.9%; in the assay on 786-0 renal it was 76.3%; with COLO 205 colon, 87.3%; in the assay on DU-145 prostate, 64.8%; with K-562 leukemia, -23% (active); in the assay with MALME-3M melanoma it was 83.3%. The growth was 43.1% in the assay on MDA-MB-231 breast; 68.4% in the assay on RXF 393 renal; 83.5% in the assay on SF-268 CNS; 99.3% in the assay on SF-295 CNS; 73.9% with SF-539 CNS; 102% with UACC-257 melanoma. The growth with M14 melanoma is 87.7%.

Consider `Nc1cc(C(=O)N/N=C\c2ccc(OC(F)F)c(OC3CCCC3)c2)nn1CC(O)c1ccccc1` (configuration not stated), for which the growth in the assay on NCI-H23 lung was 95.7%; in the assay with NCI-H226 lung it was 92.7%; in the assay with NCI-H322M lung, 103%; in the assay with NCI-H460 lung, 105%; with HOP-92 NSCLC it was 84.1%; in the assay on NCI-H522 lung it was 88.9%. The growth is 95.3% with A549/ATCC NSCLC; 107% in the assay with 786-0 renal; 112% in the assay with COLO 205 colon; 105% in the assay on DU-145 prostate; 88.4% in the assay with K-562 leukemia; 112% in the assay on MALME-3M melanoma. In addition, the growth with MDA-MB-231 breast was 97.5%; with RXF 393 renal, 96.3%; in the assay with SF-268 CNS, 100%; in the assay with SF-295 CNS it was 101%; with SF-539 CNS, 98.6%; in the assay with UACC-257 melanoma, 104%. Also, the growth with M14 melanoma was 110%.

As for `Cc1cc(Br)ccc1-n1cc(C#N)c(N)c1C(=O)c1ccc(Br)cc1`, the growth is 92.7% in the assay with NCI-H23 lung; 97.7% with NCI-H226 lung; 104% with NCI-H322M lung; 103% with HOP-62 NSCLC; 113% in the assay with NCI-H460 lung; 94.2% in the assay with HOP-92 NSCLC. Besides, the growth with NCI-H522 lung was 99.6%; in the assay on 786-0 renal, 93.5%; with COLO 205 colon it was 118%; in the assay with DU-145 prostate, 119%; in the assay with K-562 leukemia it was 119%; in the assay with MALME-3M melanoma, 106%. In addition, the growth was 93.6% with MDA-MB-231 breast; 108% with RXF 393 renal; 114% in the assay with SF-268 CNS; 98.5% with SF-295 CNS; 97.4% in the assay with SF-539 CNS; 103% with UACC-257 melanoma. Besides, the growth in the assay with M14 melanoma was 89.4%.
